Tests used:
Experiment in all cases: log2 ratio of Biotin-Ahx-Ub-VS probe labelling (fragment/DMSO); higher = less target engagement (more negative = stronger competition), active = hit call of the paper (q ≤ 0.05, log2 ratio ≤ -1)
Settings in all cases: compound concentration: 200 uM; treatment time: 3 h
[1] = molecular target: USP34 (UniProt Q70CQ2)
Procedure, shortened: (§1)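 Values give the average log2 ratio of fragment to vehicle, assessed by unpaired t-test on global-median-normalised Spectronaut label-free quantities. Proteins needed ≥2 unique peptides. HEK293T lysate (495 µg per sample) was treated in triplicate with fragment at 200 µM or vehicle for 3 h and then with Biotin-Ahx-Ub-VS at 0.5 µM final for 1 h. Labelled DUBs were NeutrAvidin-enriched, digested and run by diaPASEF LC-MS/MS.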

[2] = molecular target: T1, USP36 (UniProt Q9P275)
T1 sequence (whole entry): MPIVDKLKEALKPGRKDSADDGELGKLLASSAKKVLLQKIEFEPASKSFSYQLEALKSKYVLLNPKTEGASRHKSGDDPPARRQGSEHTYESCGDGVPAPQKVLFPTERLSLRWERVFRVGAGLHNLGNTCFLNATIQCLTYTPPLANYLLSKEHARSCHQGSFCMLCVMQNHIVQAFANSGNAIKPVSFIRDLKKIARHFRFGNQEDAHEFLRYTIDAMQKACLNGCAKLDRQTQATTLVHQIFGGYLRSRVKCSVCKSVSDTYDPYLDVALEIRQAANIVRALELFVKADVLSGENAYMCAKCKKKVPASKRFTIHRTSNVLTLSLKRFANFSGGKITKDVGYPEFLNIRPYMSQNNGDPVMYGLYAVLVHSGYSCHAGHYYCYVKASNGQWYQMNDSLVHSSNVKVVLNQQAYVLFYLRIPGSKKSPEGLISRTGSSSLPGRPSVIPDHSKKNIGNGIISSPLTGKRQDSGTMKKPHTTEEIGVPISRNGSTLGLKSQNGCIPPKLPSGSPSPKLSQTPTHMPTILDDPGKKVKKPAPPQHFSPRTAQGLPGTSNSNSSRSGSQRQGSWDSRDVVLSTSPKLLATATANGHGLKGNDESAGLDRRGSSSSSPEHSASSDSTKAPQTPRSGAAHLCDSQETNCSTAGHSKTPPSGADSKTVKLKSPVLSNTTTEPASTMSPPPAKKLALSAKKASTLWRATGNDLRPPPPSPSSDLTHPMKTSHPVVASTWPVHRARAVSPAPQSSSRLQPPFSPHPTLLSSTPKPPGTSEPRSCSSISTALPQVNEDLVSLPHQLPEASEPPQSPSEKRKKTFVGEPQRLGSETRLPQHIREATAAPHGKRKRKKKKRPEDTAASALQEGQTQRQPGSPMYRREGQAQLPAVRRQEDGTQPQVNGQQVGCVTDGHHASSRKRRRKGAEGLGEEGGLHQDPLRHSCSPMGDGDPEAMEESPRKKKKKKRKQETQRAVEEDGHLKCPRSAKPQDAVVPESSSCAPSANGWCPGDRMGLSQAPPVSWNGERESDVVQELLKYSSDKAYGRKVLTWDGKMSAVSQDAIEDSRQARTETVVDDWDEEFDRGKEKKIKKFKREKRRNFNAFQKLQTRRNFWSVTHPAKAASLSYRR
Procedure, shortened: as §1

[3] = molecular target: T2, USP38 (UniProt Q8NB14)
T2 sequence (whole entry): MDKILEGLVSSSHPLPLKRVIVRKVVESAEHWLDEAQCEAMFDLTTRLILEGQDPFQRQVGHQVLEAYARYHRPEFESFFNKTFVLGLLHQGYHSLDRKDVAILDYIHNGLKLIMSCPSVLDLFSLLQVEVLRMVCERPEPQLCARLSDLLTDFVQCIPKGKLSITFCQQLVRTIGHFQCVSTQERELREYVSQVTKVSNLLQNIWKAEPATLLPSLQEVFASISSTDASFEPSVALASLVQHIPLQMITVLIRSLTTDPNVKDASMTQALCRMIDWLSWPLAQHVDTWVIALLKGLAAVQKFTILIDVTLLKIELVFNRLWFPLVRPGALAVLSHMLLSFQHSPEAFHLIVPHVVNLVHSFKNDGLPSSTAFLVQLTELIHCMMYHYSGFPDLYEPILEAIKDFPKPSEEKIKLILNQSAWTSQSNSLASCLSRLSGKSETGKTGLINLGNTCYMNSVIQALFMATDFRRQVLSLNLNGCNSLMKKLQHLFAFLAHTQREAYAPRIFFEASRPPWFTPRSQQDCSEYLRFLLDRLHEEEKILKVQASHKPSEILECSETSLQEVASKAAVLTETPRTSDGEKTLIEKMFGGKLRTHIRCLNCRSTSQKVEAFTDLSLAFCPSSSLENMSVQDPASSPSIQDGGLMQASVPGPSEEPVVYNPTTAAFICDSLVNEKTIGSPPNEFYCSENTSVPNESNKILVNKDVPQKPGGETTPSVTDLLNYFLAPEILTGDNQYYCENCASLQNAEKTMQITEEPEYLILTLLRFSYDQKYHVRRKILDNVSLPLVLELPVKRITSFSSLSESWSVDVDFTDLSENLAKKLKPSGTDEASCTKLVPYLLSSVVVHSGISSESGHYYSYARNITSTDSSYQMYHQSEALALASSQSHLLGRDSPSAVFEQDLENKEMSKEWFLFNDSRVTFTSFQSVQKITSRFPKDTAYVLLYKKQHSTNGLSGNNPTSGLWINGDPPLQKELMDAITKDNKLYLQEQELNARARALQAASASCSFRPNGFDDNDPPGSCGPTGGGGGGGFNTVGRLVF
Procedure, shortened: as §1

[4] = molecular target: T3, USP39 (UniProt Q53GS9)
T3 sequence (whole entry): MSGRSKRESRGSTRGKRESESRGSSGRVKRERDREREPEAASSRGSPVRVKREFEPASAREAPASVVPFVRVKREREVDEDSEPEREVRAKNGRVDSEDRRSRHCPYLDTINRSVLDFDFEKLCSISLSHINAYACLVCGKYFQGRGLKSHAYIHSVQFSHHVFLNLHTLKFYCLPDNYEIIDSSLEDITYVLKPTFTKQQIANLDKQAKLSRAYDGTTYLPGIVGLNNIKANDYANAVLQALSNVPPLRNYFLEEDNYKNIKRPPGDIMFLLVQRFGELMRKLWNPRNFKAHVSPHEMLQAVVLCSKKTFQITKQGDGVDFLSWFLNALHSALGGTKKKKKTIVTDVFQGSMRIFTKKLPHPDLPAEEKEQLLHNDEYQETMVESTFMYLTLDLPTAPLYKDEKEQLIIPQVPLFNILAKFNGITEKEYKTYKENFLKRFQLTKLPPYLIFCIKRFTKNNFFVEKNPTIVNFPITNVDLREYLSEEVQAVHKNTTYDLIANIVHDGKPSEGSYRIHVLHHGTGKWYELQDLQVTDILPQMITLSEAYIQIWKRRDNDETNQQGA
Procedure, shortened: as §1

[5] = molecular target: T4, USP4 (UniProt Q13107)
T4 sequence (whole entry): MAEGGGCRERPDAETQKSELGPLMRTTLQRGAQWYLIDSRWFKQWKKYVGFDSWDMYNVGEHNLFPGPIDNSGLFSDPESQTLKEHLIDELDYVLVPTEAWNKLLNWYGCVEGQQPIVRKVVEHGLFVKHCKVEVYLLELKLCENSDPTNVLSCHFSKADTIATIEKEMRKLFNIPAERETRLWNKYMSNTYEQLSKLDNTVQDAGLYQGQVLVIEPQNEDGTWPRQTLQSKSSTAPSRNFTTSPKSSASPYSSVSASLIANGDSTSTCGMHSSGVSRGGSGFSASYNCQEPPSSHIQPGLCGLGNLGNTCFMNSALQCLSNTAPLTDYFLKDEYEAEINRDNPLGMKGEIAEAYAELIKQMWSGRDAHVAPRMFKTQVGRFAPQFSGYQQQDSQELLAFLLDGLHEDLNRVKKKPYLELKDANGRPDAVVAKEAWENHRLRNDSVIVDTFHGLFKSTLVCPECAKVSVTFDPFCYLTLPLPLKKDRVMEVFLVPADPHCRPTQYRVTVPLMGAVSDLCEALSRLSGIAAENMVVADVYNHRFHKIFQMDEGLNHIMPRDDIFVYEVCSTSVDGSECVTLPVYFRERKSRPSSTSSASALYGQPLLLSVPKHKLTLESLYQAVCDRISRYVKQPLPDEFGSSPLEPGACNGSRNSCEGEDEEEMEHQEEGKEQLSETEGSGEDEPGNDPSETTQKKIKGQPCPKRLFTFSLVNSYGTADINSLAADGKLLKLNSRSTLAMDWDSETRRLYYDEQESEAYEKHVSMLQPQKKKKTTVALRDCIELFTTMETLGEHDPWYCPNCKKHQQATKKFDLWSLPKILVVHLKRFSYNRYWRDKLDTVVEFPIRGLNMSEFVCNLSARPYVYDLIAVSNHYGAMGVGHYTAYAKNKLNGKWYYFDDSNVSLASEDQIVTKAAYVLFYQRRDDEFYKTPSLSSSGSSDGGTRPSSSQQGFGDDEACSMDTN
Procedure, shortened: as §1

Measured: log2 ratio of Biotin-Ahx-Ub-VS probe labelling

Chain of USP34 (Q70CQ2 whole entry, the tested form may be a part): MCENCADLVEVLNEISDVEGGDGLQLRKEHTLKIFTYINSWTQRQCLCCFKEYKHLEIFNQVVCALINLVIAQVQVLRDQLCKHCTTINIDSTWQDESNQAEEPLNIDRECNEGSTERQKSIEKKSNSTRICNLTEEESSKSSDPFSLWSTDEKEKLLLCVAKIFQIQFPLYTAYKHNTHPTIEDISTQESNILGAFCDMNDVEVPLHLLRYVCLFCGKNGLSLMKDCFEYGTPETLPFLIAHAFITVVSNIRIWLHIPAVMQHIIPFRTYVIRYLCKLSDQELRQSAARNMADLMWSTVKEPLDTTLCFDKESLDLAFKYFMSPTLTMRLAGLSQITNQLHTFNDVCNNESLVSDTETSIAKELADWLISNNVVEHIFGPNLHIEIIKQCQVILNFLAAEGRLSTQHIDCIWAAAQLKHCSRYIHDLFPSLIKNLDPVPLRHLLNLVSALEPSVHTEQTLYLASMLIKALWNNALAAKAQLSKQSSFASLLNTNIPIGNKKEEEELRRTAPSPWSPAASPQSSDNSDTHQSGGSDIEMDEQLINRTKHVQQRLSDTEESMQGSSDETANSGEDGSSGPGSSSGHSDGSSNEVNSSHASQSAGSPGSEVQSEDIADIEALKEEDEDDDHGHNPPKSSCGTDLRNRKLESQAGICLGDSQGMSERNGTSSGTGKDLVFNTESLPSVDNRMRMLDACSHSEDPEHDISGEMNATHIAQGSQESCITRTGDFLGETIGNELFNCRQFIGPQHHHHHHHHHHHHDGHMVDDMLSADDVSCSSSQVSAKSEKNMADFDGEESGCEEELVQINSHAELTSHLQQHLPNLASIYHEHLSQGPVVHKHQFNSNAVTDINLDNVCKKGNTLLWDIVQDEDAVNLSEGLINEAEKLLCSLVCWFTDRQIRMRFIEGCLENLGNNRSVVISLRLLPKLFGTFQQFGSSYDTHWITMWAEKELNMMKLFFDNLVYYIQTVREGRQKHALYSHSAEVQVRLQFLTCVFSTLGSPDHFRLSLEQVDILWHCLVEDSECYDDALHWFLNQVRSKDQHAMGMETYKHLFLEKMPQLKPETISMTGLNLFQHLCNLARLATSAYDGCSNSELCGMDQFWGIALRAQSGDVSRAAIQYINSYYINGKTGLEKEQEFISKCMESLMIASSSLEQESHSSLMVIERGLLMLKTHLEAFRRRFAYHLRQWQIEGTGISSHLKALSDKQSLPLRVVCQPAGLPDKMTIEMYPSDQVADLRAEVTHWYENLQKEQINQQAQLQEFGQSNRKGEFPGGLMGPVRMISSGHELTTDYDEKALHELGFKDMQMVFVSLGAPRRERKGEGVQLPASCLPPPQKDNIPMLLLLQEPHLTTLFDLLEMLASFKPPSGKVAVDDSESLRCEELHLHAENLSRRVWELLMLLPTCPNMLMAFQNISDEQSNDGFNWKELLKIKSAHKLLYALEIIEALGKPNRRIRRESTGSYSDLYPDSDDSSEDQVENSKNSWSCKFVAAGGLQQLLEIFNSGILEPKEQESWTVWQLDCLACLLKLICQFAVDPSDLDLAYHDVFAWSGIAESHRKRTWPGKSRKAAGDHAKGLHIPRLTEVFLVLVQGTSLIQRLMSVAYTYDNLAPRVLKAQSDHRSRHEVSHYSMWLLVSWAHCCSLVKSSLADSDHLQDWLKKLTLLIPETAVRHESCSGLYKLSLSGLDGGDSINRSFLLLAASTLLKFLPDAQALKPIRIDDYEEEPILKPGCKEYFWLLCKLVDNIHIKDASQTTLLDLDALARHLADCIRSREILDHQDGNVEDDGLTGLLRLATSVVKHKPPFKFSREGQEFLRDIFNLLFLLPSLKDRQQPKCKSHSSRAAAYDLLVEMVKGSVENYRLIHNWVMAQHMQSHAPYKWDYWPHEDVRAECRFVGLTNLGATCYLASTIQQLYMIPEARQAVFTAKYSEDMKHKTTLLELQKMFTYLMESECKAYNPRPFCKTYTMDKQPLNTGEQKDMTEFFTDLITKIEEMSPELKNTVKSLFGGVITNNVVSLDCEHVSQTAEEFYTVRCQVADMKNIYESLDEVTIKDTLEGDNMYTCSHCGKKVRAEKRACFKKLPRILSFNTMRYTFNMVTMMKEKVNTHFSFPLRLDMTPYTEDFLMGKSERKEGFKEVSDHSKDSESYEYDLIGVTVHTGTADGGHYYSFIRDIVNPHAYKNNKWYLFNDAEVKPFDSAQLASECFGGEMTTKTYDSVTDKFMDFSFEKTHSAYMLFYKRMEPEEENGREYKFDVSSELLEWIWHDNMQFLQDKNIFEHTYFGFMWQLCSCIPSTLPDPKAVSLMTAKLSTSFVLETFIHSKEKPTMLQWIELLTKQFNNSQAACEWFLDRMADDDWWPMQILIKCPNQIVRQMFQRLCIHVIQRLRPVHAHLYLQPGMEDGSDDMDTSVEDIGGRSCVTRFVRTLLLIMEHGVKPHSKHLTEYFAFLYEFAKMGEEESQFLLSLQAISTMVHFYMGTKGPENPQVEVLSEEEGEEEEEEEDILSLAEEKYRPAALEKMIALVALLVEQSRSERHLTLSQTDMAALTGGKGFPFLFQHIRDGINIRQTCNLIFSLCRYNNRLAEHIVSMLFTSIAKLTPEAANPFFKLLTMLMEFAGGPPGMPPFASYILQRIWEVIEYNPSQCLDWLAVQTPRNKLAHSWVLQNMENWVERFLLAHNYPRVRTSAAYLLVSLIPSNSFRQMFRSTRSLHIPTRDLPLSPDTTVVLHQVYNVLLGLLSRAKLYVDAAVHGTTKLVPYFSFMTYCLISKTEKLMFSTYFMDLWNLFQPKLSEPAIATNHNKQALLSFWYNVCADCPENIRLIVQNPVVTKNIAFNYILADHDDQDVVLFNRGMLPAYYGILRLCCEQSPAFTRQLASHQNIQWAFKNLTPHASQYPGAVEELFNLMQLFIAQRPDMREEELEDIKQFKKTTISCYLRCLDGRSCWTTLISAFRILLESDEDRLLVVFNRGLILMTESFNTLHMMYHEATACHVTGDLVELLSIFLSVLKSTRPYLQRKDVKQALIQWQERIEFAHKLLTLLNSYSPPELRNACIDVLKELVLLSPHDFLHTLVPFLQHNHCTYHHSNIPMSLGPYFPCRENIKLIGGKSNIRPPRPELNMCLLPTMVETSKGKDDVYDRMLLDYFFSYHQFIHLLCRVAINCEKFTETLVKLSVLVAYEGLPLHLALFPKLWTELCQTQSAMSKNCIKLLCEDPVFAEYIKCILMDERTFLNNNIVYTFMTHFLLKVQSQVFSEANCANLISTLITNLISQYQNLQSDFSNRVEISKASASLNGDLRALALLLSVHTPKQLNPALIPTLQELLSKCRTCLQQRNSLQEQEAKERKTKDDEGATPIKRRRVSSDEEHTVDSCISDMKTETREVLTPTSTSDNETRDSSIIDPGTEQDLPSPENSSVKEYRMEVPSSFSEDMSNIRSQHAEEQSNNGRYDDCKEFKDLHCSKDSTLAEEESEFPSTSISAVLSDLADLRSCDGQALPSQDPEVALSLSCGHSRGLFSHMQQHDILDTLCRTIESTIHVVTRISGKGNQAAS

N#Cc1ccc(Cl)cc1NC(=O)CCl
inactive: [1] -0.22 | [2] 0.137 | [3] -0.0529 | [4] -0.0922 | [5] -0.0565
